Laboratory results taken from PubChem BioAssay AID1209 (Sanford-Burnham Center for Chemical Genomics, 2008).
Among all 190,000 compounds or so, about 810 (0.43%) were called active. The sample holds actives, similar compounds and a random draw of the others, so the mix is not that of the screen. Unmarked numbers belong to inactive results. No stated cut-off is given here; in the data, active means inhibition above about 50%; inactive means the rest.

Target: Mannose-6-phosphate isomerase (Homo sapiens) (UniProt P34949)
Test: inhibitors of human PMI, primary screen, biochemical, fluorescence intensity, coupled assay (AID 1209);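 further: plate controls were DMSO vehicle for no effect and wells lacking substrate for full effect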
Settings: purified PMI enzyme, at 20 µM, active compounds read high

Chain of Mannose-6-phosphate isomerase (Homo sapiens) (P34949 whole entry, looked up): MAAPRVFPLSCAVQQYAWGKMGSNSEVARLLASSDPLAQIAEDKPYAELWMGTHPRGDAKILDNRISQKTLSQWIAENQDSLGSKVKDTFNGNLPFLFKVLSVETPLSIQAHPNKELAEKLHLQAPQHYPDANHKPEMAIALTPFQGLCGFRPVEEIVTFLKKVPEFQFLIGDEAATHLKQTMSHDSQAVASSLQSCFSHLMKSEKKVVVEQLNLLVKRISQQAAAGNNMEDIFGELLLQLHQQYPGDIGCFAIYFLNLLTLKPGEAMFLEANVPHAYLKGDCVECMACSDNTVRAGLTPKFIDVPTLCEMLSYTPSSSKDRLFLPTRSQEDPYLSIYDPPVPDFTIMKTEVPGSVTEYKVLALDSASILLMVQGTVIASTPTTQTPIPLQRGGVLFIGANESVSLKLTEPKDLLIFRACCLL

Which inhibition does the source give for O=C(/C=C/c1ccccc1)NCCN1CCOCC1 here?
The inhibition was 2.1%.

For CCOC(=O)c1sc(/N=C/c2ccc(O)cc2O)cc1C, which inhibition is on record?
Its inhibition is 28.9%.

How did the inhibition turn out when C=C(C)CN(CC)c1nc(N)c2c(N)nc3c(c2c1C#N)CC(=O)N3C12CC3CC(CC(C3)C1)C2 was run?
Its inhibition is 2.4%.

O=C(/C=C/c1ccc(Cl)cc1)NC(=S)Nc1ccc(CN2CCOCC2)cc1 was tested. Which inhibition did it give?
The inhibition was 20.8%.

How did the inhibition turn out when CCN(CC)C(=O)c1c(NC(=O)c2ccccc2)sc(C)c1C was run?
Its inhibition is -0.5%.

With CN1CCc2nc(SCC(=O)Nc3ccc(OC(F)(F)F)cc3)c(C#N)c(-c3cccs3)c2C1 as the molecule, how does the inhibition read?
Its inhibition is 15.7%.

For C/C(=N\NC(=O)c1nn(C)c(C)c1Br)c1cccc(NC(=O)c2ccc(F)cc2)c1, which inhibition is on record?
The inhibition was 50.8% (active).

For O=c1[nH]c2ccccc2n2c(-c3ccncc3)nnc12, which inhibition is on record?
Its inhibition is 1.8%.

Which inhibition does the source give for CCOC(=O)Cc1csc(NC(=O)NC2(C(F)(F)F)Oc3ccc(Cl)cc3O2)n1 (centres undefined) here?
Its inhibition is 51.8% (active).

O=C(CCN1CCCC1Cc1ccccc1)c1ccc2c(c1)OCCO2 (centres undefined) was tested. Which inhibition did it give?
Its inhibition is 50.8% (active).

Which inhibition does the source give for CCOC(=O)N1CCN(C(=O)CSc2ccc(-c3ccc(OC)cc3)nn2)CC1 here?
Its inhibition is -0.8%.

With CC(CSc1nnnn1-c1ccccc1)Cn1c(N2CCCC2)nc2c1c(=O)[nH]c(=O)n2C (centres undefined) as the molecule, how does the inhibition read?
The inhibition was 1.7%.

With COc1ccc(OC)c(NC(=O)CCNS(=O)(=O)c2cccs2)c1 as the molecule, how does the inhibition read?
Its inhibition is 0.3%.

Which inhibition does the source give for CC[n+]1ccccc1/C=C/Nc1ccccc1 here?
The inhibition was 62% (active).

For c1ccc(Cc2nn3c(COc4ccccc4)nnc3s2)cc1, which inhibition is on record?
The inhibition was 53.1% (active).

With COc1ccccc1NS(=O)(=O)c1cc(NC(=O)C2CC2)ccc1N1CCOCC1 as the molecule, how does the inhibition read?
The inhibition was 15%.

How did the inhibition turn out when N#Cc1ccc(OCC(=O)NCCc2ccc(S(N)(=O)=O)cc2)cc1 was run?
Its inhibition is -7%.

How did the inhibition turn out when CCOc1ccc(-c2nn[nH]n2)cc1OCC was run?
The inhibition was -5.5%.

With Nn1c(COc2ccc(Cl)cc2)nc2ccccc2c1=O as the molecule, how does the inhibition read?
The inhibition was -0.6%.

C[C@]12CC[C@@H]3c4cc(O)c(O)cc4CC[C@H]3[C@@H]1CC[C@@H]2O was tested. Which inhibition did it give?
The inhibition was 51.8% (active).

With O=C(CCNc1ccccc1)c1cccc([N+](=O)[O-])c1 as the molecule, how does the inhibition read?
Its inhibition is 56.8% (active).

With COc1ccc(/C=N/N(Cc2ccccc2)c2ccccc2)cc1O as the molecule, how does the inhibition read?
Its inhibition is 16.7%.

Which inhibition does the source give for COc1ccc(NC(=O)c2ccc3nccnc3c2)cc1 here?
The inhibition was -5.2%.

For CCCCc1nc2c(=O)[nH]c3ccccc3c2o1, which inhibition is on record?
The inhibition was 0.8%.

For NS(=O)(=O)c1ccc(NC(=O)COC(=O)/C=C/c2ccc([N+](=O)[O-])cc2)cc1, which inhibition is on record?
The inhibition was -1.2%.

COc1ccc(N2CCC(CNC(=O)Nc3ccc(Cl)cc3)C2)cc1 (centres undefined) was tested. Which inhibition did it give?
Its inhibition is 37%.

For O=C(CCNc1ccc(Br)cc1)c1cccc([N+](=O)[O-])c1, which inhibition is on record?
The inhibition was 36%.

How did the inhibition turn out when Cc1ccc2oc(-c3ccccc3C(=O)O)cc(=O)c2c1 was run?
The inhibition was -3.3%.

How did the inhibition turn out when COc1ccc(/C=N\NC(=O)COc2ccc(C(C)(C)C)cc2)cc1Cn1nc(C)cc1C was run?
Its inhibition is -2.3%.

Which inhibition does the source give for Cc1cc(SCC(=O)N/N=C/c2ccc(O)cc2O)c(C)cc1Br here?
Its inhibition is -12.7%.

How did the inhibition turn out when Cc1ccc(N(C(=O)Cn2nnc3ccccc32)C(C(=O)NC2CCCCC2)c2cn(C)nc2C)cc1 (centres undefined) was run?
The inhibition was -4.2%.

Which inhibition does the source give for Oc1cccc(C=NCc2ccccc2)c1O here?
The inhibition was 49.6%.

For c1ccc(-c2nnc(CSc3nncs3)o2)cc1, which inhibition is on record?
Its inhibition is 16.2%.

CCNc1nc2[nH]c(=O)c3c(c2s1)OC(N)=C(C#N)C3c1ccc(C)cc1 (centres undefined) was tested. Which inhibition did it give?
Its inhibition is 54.6% (active).

Which inhibition does the source give for CCOc1cc(C(C#N)N2CCOCC2)ccc1OC (centres undefined) here?
Its inhibition is 12%.

For Clc1ccc(-c2nn3c(-c4ccccn4)nnc3s2)c(Cl)c1, which inhibition is on record?
Its inhibition is -4.5%.

Which inhibition does the source give for CCOc1cc(CNc2ccc(N3CCOCC3)cc2)cc(Br)c1OCC here?
The inhibition was 6.4%.

For Cc1ccccc1C(=O)Nc1sc(C)c(C)c1C(=O)c1ccccc1, which inhibition is on record?
Its inhibition is 13.9%.

Which inhibition does the source give for COc1cc(C(=O)NNC(=O)c2ccc(NC(C)=O)cc2)cc(OC)c1OC here?
Its inhibition is -4.2%.

CCOc1ccc(NC(=S)Nc2cccnc2)cc1 was tested. Which inhibition did it give?
Its inhibition is 27.8%.

Which inhibition does the source give for COc1ccc(N(C(=O)CCl)C(C(=O)NCCc2ccccc2)c2cccs2)cc1Cl (centres undefined) here?
Its inhibition is -8.6%.

Which inhibition does the source give for CCN(CC)CCNC(=O)Cn1c(C)cc2ccccc2c1=O here?
The inhibition was -2.3%.

With Cc1ccc(NC(=S)N(CCCN2CCOCC2)Cc2ccco2)cc1 as the molecule, how does the inhibition read?
The inhibition was -2%.

With COc1ccc2c(c1)c(=O)c(C(=O)c1ccc(C)cc1)cn2CC(=O)Nc1ccc(F)cc1 as the molecule, how does the inhibition read?
Its inhibition is 3.6%.

For COc1ccc(NS(=O)(=O)c2ccc(N3CCCC3)c(NC(=S)Nc3cccc(C)c3C)c2)cc1, which inhibition is on record?
Its inhibition is 78.9% (active).

With COc1ccc(CCC(=O)NNC(=S)Nc2cccc(C(C)=O)c2)cc1 as the molecule, how does the inhibition read?
The inhibition was 1.2%.

For CCOC(=O)C1C(c2ccc(O)c(OCC)c2)NC(=S)NC1(O)C(F)(F)F (centres undefined), which inhibition is on record?
Its inhibition is -6.6%.

Which inhibition does the source give for O=c1c2c([N+](=O)[O-])cc([N+](=O)[O-])cc2sn1-c1ccc(Br)cc1 here?
The inhibition was 109% (active).

Which inhibition does the source give for NC(=O)C1=C[C@H](c2coc3ccccc3c2=O)C[C@H](OCc2ccc(CO)cc2)O1 here?
Its inhibition is -2.4%.

How did the inhibition turn out when Cc1cccc(CSC2=NCCN2C(=O)C2CC2)c1 was run?
Its inhibition is 5.8%.

Cc1cccc(N2CCc3c2nc2ccc(Br)cc2c3N)c1 was tested. Which inhibition did it give?
Its inhibition is 69.9% (active).

With N#Cc1c(N2CCN(c3ccc(F)cc3)CC2)nc(N)c2c(N)nc3c(c12)CC(=O)N3C1CC1 as the molecule, how does the inhibition read?
Its inhibition is 56.9% (active).

For CC(C)NC(=O)C1CCN(C2CCN(Cc3nc4ccccc4s3)CC2)CC1, which inhibition is on record?
Its inhibition is 1.6%.

With CCCCNc1nc(NC)nc(Cl)c1SC as the molecule, how does the inhibition read?
Its inhibition is 0.4%.

Cc1ccc(Nc2nc(=O)c3cccnc3s2)cc1 was tested. Which inhibition did it give?
Its inhibition is 1.7%.

With Cc1ccc(OCC(=O)Nc2ccc(-c3nc4ncccc4o3)cc2)c(C)c1 as the molecule, how does the inhibition read?
Its inhibition is 97.8% (active).

Which inhibition does the source give for COc1ccc(C2=NN(C(=O)CSc3nnc(C)n3C)C(c3ccco3)C2)cc1 (centres undefined) here?
The inhibition was -23.9%.

How did the inhibition turn out when CCOC(=O)c1sc(N/N=C/c2ccccc2)nc1C was run?
Its inhibition is 60.3% (active).

Which inhibition does the source give for Cc1nc(SC(C(=O)c2ccccc2)c2ccccc2)n[nH]1 (centres undefined) here?
Its inhibition is 2%.

With Cc1ccc(NC(=S)Nc2ccc3nc(-c4ccccn4)c(-c4ccccn4)nc3c2)cc1C as the molecule, how does the inhibition read?
Its inhibition is 76.2% (active).

How did the inhibition turn out when COc1ccc(C=Nc2ccc3[nH]ncc3c2)c(O)c1 was run?
Its inhibition is 47.9%.

With Cc1ccc(OCCn2c(=S)[nH]c3c(N)ncnc32)cc1 as the molecule, how does the inhibition read?
Its inhibition is 8.7%.

How did the inhibition turn out when O=C(NCC1CCCO1)C1CC1(c1ccccc1)c1ccccc1 (centres undefined) was run?
Its inhibition is 108% (active).

With CCOC(=O)C(=O)Nc1sc(C(=O)N2CCOCC2)c(C)c1C#N as the molecule, how does the inhibition read?
Its inhibition is 2.7%.

Which inhibition does the source give for COc1nc(N2CCCCCC2)nc(N2CCCCCC2)n1 here?
Its inhibition is 2.3%.

With CC1(C)CNc2cc([N+](=O)[O-])ccc2S1 as the molecule, how does the inhibition read?
Its inhibition is 1.5%.

CCOC(=O)c1c(-c2ccncc2)csc1N was tested. Which inhibition did it give?
Its inhibition is 23.6%.

For COc1ccc(N2CSC3=C(C#N)C(c4ccc(OC)c(OC)c4)CC(=O)N3C2)c(OC)c1 (centres undefined), which inhibition is on record?
Its inhibition is 39.1%.

Which inhibition does the source give for O=C(COC(=O)c1cccnc1Cl)NCC1CCCO1 (centres undefined) here?
Its inhibition is -1.2%.

Which inhibition does the source give for O=[N+]([O-])c1c(NCCCO)cc(SCc2ccco2)c2nonc12 here?
Its inhibition is 20.8%.

Which inhibition does the source give for COc1ccc(/C=N/NC(=O)c2ccccc2)cc1CN1CCN(c2ccc(F)cc2)CC1 here?
Its inhibition is -6.3%.

For COc1ccc(NC(=O)c2ccc3nc[nH]c3c2)c(OC)c1, which inhibition is on record?
Its inhibition is 8.4%.

With COC(=O)c1ccc(OC)cc1OCC(=O)N1CCN(c2ccc(F)cc2)CC1 as the molecule, how does the inhibition read?
The inhibition was 13.1%.

Which inhibition does the source give for S=C(N/N=C/c1ccccc1Cl)Nc1ccccc1 here?
The inhibition was 12.3%.

Which inhibition does the source give for COc1ccc(CNS(=O)(=O)c2cccc(S(=O)(=O)N3CCOCC3)c2)cc1 here?
Its inhibition is 6.7%.

How did the inhibition turn out when N#Cc1c(NCCCO)nc(-c2ccccc2)c2c1CCCC2 was run?
The inhibition was 13.8%.

For Cc1oc2c(c1C(=O)N1CCC(C)CC1)C(=O)c1ccccc1C2=O, which inhibition is on record?
Its inhibition is 1.3%.

How did the inhibition turn out when CC(C)(C)c1ccc(C(=O)NNC(=S)NCC2CCCO2)cc1 (centres undefined) was run?
Its inhibition is -0.9%.

With Cc1nn(C)c(C)c1N1C(=O)c2cccc3c(N)ccc(c23)C1=O as the molecule, how does the inhibition read?
Its inhibition is 6%.

With Cc1cc(C(=O)N/N=C/c2ccc(O)c([N+](=O)[O-])c2)n[nH]1 as the molecule, how does the inhibition read?
Its inhibition is -7.3%.

How did the inhibition turn out when COCCn1c(SCCN2CCCCC2)nc2ccccc2c1=O was run?
Its inhibition is 3.5%.

How did the inhibition turn out when O=C(O)CCC(=O)NNC(=O)CCC(=O)Nc1ccccc1 was run?
The inhibition was 13.6%.

O=C(CCCCCC(=O)N(CCO)CCO)N(CCO)CCO was tested. Which inhibition did it give?
The inhibition was -2.9%.

COc1cccc(N(CC(=O)N2CCN(C)CC2)S(=O)(=O)c2ccccc2)c1 was tested. Which inhibition did it give?
Its inhibition is 2.4%.

COc1ccccc1-c1nnc(SCC(=O)O)n1-c1ccccc1 was tested. Which inhibition did it give?
Its inhibition is 0.5%.

O=c1cc(O)c2sc(Nc3cccc(C(F)(F)F)c3)nc2[nH]1 was tested. Which inhibition did it give?
Its inhibition is 52.4% (active).

Which inhibition does the source give for CC(C)CNC(=S)N(Cc1ccco1)Cc1cc2cc3c(cc2[nH]c1=O)OCCO3 here?
The inhibition was 19.9%.

COc1ccccc1-n1cnnc1SCC(=O)Nc1cccc(S(=O)(=O)N2CCCCC2)c1 was tested. Which inhibition did it give?
Its inhibition is 7.9%.

For CCOc1ccc(CCNC(=O)CSc2nn(-c3ccc(C)c(Cl)c3)c(=S)s2)cc1OCC, which inhibition is on record?
Its inhibition is 8.9%.

CC(C)(C)C1=Nn2c(nnc2-c2n[nH]c3c2CCC3)SC1 was tested. Which inhibition did it give?
The inhibition was 75.8% (active).

Which inhibition does the source give for O=C(C1=C[C@@H](C2CCCCC2)C[C@@H](OCc2ccc(CO)cc2)O1)N1CCN(Cc2ccc3c(c2)OCO3)CC1 here?
The inhibition was 19.6%.

For CC(=O)SC(C[N+](=O)[O-])c1cn(C(C)=O)c2ccccc12 (centres undefined), which inhibition is on record?
The inhibition was 63.1% (active).

How did the inhibition turn out when COc1ccc(C(=O)c2coc(-c3ccccc3C(=O)O)c2C(=O)O)cc1 was run?
The inhibition was -8.2%.

How did the inhibition turn out when NC(=O)[C@@H]1CCNc2c(I)cc([N+](=O)[O-])cc2C(=O)N[C@@H](CO)C(=O)N[C@@H](Cc2ccc(O)cc2)C(=O)N1 was run?
Its inhibition is -42.9%.
